Data as given in PubChem BioAssay (Tox21).
Results filed as inconclusive are left out. Unmarked numbers belong to inactive results. Calls follow the shape of the full dose curve.

Test: p53 small molecule agonists, cell-based qHTS assay with human liver microsomes: qHTS cell viability counter screen (AID 1963579); also: nearly all actives have a fitted effect of over 45% in size
Details: p53RE-bla HCT-116 viability, ATP luminescence, 16 h, HLM; series mostly up to 66 µM; activity change, negative = cytotoxicity: at the top concentration
From the text: National Center for Advancing Translational Sciences [NCATS]
Division of Preclinical Innovation [DPI]
U.S. Environmental Protection Agency [EPA]
National Institutes of Environmental Health Sciences [NIEHS]
National Toxicology Program [NTP]
U.S. Food and Drug Administration [FDA]
p53, a tumor suppressor protein, is activated following cellular insult, including DNA damage and other cellular stresses. The activation of p53 regulates cell fate by inducing DNA repair, cell cycle arrest, apoptosis, or cellular senescence. The activation of p53, therefore, is a good indicator of DNA damage and other cellular stresses. […] The activation of the reporter gene under culture conditions can be detected by fluorescence intensity. This cell line was used to screen the Tox21 10K compound library in the condition of presence of human liver microsomes and to identify agonists that activate the p53 signaling pathway after in vitro metabolic activation (Ooka et al., Archive of Toxicology 96:1975-1987, 2022).
Tox21 Assay Protocol Summary:
The p53RE-bla cells were dispensed at 4,000cells/3ul/well in 1536-well black-clear bottom plates. After the assay plates were incubated at 37 C, 5% CO2 incubator for 5 hours, 23 nL of compounds dissolved in DMSO, positive controls or DMSO only was transferred to the assay plate. Following compound addition, 3 uL of human liver microsomes (XenoTech, Kansas City, KS) at final concentration of 0.5 mg/mL and 1uL of B-Nicotinamide adenine dinucleotide 2'-phosphate (NADPH) at final concentration of 0.5 mg/mL were transferred to the assay plate. The plates were incubated at 37 C for 16 hours. 1 uL of LiveBLAzer detection mixture was added to each well and the plates were incubated at room temperature in the dark for 2 h. Fluorescence intensity at 460 and 530 nm emission and 405 nm excitation were measured by an Envision plate reader. For cell viability readout that measures cytotoxicity, 4 ul/well of CellTiter-Glo reagent was added into the assay plates using a Flying Reagent Dispenser. After 30 min incubation at room temperature, the luminescence intensity in the plates was measured using a ViewLux plate reader.
% is scaled to controls: 0 for no effect and ±100 for the full control effect.

| SMILES | activity change, negative = cytotoxicity |
| --- | --- |
| CC(C)CCOC(=O)CC(C)C | -1.36% |
| NNc1nnc(NN)c2ccccc12 | -7.88% [at 30.3 µM] |
| CCCCCOc1ccc(C2SC(=O)NC2=O)cc1OCC (stereo not given) | 17% [at 30.3 µM] |
| COc1ccc2nc(NC(=O)Nc3ccccc3)sc2c1 | 0.42% [at 30.3 µM] |
| C=CCOc1nc(OCC=C)nc(OCC=C)n1 | -0.17% |
| CC(=O)OC(C)(C)Cc1ccccc1 | -2.17% |
| CC1(c2ccccc2)OC(C(=O)O)=CC1=O (stereo not given) | -11.1% [at 30.3 µM] |
| N#CCc1ccc(Cl)cc1Cl | -15.8% |
| O=S(O)(O)=S | -5.1% [at 5.99 µM] |
| CCOC(=O)/C=C/C(=O)O | -1.22% |
| CC(C)Cc1nccs1 | 2.83% |
| C=CCOC(=O)/C=C\C(=O)OCC=C | 6.77% |
| CCn1cc(C(=O)O)c(=O)c2cc(F)c(N3CCNCC3)nc21 | 18.1% [at 30.3 µM] |
| Cc1ccc2c(c1[N+](=O)[O-])C(=O)c1ccccc1C2=O | 3.34% [at 30.3 µM] |
| Oc1ccccc1C=NCc1ccccc1 | -6.78% [at 30.3 µM] |
| CCCC(C)C | -23.8% |
| Cc1nc(C)nc(N2C[C@@H](C)N(c3ccnc([C@@H](C)O)n3)[C@@H](C)C2)n1 | 20.7% [at 30.3 µM] |
| SC1CCCCC1 | -4.78% |
| OCCN1C[C@H](O)[C@@H](O)[C@H](O)[C@H]1CO | 7.11% [at 30.3 µM] |
| CC(CCl)OC(C)CCl (stereo not given) | 4.96% |

| SMILES | activity change, negative = cytotoxicity |
| --- | --- |
| O=C1c2ccccc2C(=O)N1CCl | -0.756% |
| CN1[C@@H]2CC[C@H]1CC(OC(=O)c1c[nH]c3ccccc13)C2 (stereo not given in full) | 29.9% [at 30.3 µM] |
| Cc1cc(O)c(C)c(C)c1O | 0.724% [at 30.3 µM] |
| CNC(=O)c1c(I)c(NC(=O)CCCCC(=O)Nc2c(I)c(C(=O)O)c(I)c(C(=O)NC)c2I)c(I)c(C(=O)O)c1I | 6.64% [at 30.3 µM] |
| OC[C@H]1O[C@@H](O[C@@H]2[C@@H](CO)O[C@](O)(CO)[C@H]2O)[C@H](O)[C@@H](O)[C@H]1O | -14.6% [at 30.3 µM] |
| CCCCCCCCCC[N+](C)(C)[O-] | 3.43% |
| Cc1cc(C(=O)O)ccc1[N+](=O)[O-] | -8.82% |
| NS(=O)(=O)c1cc2c(cc1Cl)NC(C(Cl)Cl)NS2(=O)=O (stereo not given) | 0.0763% [at 30.3 µM] |
| CCCc1nn(C)c2c(=O)[nH]c(-c3cc(S(=O)(=O)N4CCN(C)CC4)ccc3OCC)nc12 | -1.19% [at 30.3 µM] |
| OCC(CBr)(CBr)CBr | -3.26% |
| CN1CC(=O)NC1=N | 7.46% [at 30.3 µM] |
| NCC(=O)CCC(=O)O | 1.02% [at 30.3 µM] |
| Cc1ccccc1C#N | -2.62% |
| CN1CCC(=C2c3ccccc3C=Cc3ccccc32)CC1 | 20.5% [at 30.3 µM] |
| Clc1ccnc(Cl)n1 | -8.56% |
| CN1CCCN=C1COC(=O)C(O)(c1ccccc1)C1CCCCC1 (stereo not given) | -5.36% [at 30.3 µM] |
| CC(C)(C)NCC(O)COc1cccc2c1CCC(=O)N2 (stereo not given) | -0.0642% [at 30.3 µM] |
| Nc1ccc(Cl)c([N+](=O)[O-])c1 | 4.91% |
| CC(C)OC(=O)C(C)N(C(=O)c1ccccc1)c1ccc(F)c(Cl)c1 (stereo not given) | 5.58% |
| CCN(CC)CCOc1ccccc1C(=O)CCc1ccccc1 | 17.3% [at 30.3 µM] |
